LGR2 antag – inhibitors of bursicon-induced LGR2 CRE-luciferase signal, primary screen, cell-based, HEK293, CRE-luciferase reporter, bursicon stimulation; Drosophila bursicon receptor LGR2 (rickets); bursicon-stimulated, 4 h; inhibition, % at 9.99 µM; 380,000 tested, 0.35% active; AID 720647, 2013;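 active = drop in luminescence signal, shown as inhibition above about 50% in the replicate tests, limit read from the data, passing the limit was not always enough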;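 note: agonist challenge used bursicon conditioned medium at about half maximal strength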
TWEAK-Fn14 inh – inhibitors of TWEAK-Fn14 signaling, primary screen, luciferase reporter cells, uHTS | 360,000 tested, 2% active | AID 1159606, 2016 | TWEAK-stimulated Fn14 reporter cells, luciferase luminescence, 8 h | inhibition, % at 10 µM; in the data active = inhibition above about 50%
TROY NFkB inh – inhibitors of TROY-driven NF-kB signaling, primary screen, Q293 LMP1-TROYcd cells, NF-kB luciferase, uHTS. 360,000 tested, 0.98% active. Q293 LMP1-TROYcd NF-kB luciferase reporter, 4 h. inhibition, % at 10 µM. AID 1347056, 2019;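 active = compounds whose plate-normalised and pattern-corrected inhibition of the luciferase reporter signal at the single screening dose is 50% or more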
EWS-Fli inh – EWS/Fli-driven NR0B1 reporter inhibitors, primary screen, A673 cells, NR0B1 luciferase, luminescence, MLPCN library | 350,000 tested, 0.67% active | AID 651661, 2012 | inhibition, % at 12.6 µM | viability-normalised;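 active = mean inhibition of at least 50% after viability correction, with every replicate also passing that limit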;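 note: firefly luciferase signal divided by Alamar Blue viability fluorescence both relative to DMSO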
LMP1 NFkB inh – EBV LMP1-driven NF-kappaB luciferase reporter inhibitors, primary screen, cell-based, luminescence, single point | 350,000 tested, 0.69% active | AID 504558, 2011 | LMP1-induced NF-kappaB luciferase reporter cells | inhibition, % at 12.5 µM; in the data active = inhibition above about 41%;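 note: 0% = neutral control wells and 100% = reference inhibitor control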
* hit, by the source's call. Sampled rows, rich in hits. Any-hit rate of the full collection: about 2.5%.

Screening COc1ccc2c3c([nH]c2c1)[C@H](CO)N(C(=O)C1CC1)CC31CCN(S(C)(=O)=O)CC1 returned LGR2 antag -11 and EWS-Fli inh 4.
For Clc1ccccc1-c1ncnc2ccc(Br)cc12 the results were LGR2 antag 12, TWEAK-Fn14 inh 13, TROY NFkB inh 3, EWS-Fli inh -3 and LMP1 NFkB inh 17.
`O=C(CSc1nnc2ccccn12)NC(=O)Cc1ccccc1` gave LGR2 antag 11, TWEAK-Fn14 inh 52*, TROY NFkB inh 0, EWS-Fli inh 5 and LMP1 NFkB inh 6.
O=C(c1ccc(CS(=O)c2ccccc2Cl)o1)N1CCN(c2ccccc2)CC1 (configuration not stated) was read as LGR2 antag -6, TWEAK-Fn14 inh -6, TROY NFkB inh -10, EWS-Fli inh 56* and LMP1 NFkB inh 3.
`C[C@@H]1CCCCO[C@H](CN(C)Cc2ccccc2)[C@H](C)CN([C@H](C)CO)C(=O)c2cc(NS(=O)(=O)c3cn(C)cn3)ccc2O1` gave LGR2 antag 3 and EWS-Fli inh -4.
Screening CCN1C(=O)/C(=C/c2nc3ccccc3c(=O)n2-c2ccc(C)cc2)c2ccccc21 returned LGR2 antag 36, TWEAK-Fn14 inh 67*, TROY NFkB inh 13, EWS-Fli inh -5 and LMP1 NFkB inh 14.
Screening Cc1ccccc1CN1C(=O)c2ccccc2C1c1nnnn1-c1ccc2c(c1)OCCO2 (configuration not stated) returned LGR2 antag -22, TWEAK-Fn14 inh 18, TROY NFkB inh 32 and EWS-Fli inh 61*.
For Cc1ccc(/C=N/NC(=O)c2csc3c2CCCC3)cc1 the results were TWEAK-Fn14 inh -44, TROY NFkB inh -22 and LMP1 NFkB inh 0.
Cc1cccc(-c2ccc3[nH]c4c(c3c2)CCN2C[C@@H]([C@H](C)OC(=O)Nc3ccccc3C)[C@@H](N(C)C(=O)Nc3ccccc3C)C[C@@H]42)c1 was read as LGR2 antag 10, TWEAK-Fn14 inh 88*, TROY NFkB inh 20, EWS-Fli inh 45 and LMP1 NFkB inh -11.
Screening Fc1ccc(-n2nnc(-c3nccs3)n2)cc1 returned LGR2 antag 7, TWEAK-Fn14 inh 37, TROY NFkB inh -14, EWS-Fli inh 0 and LMP1 NFkB inh -16.
For O=C(NCC[C@H]1CC[C@H](NC(=O)C2CCCCC2)[C@@H](CO)O1)c1cc(Cl)cc(Cl)c1 the results were LGR2 antag 15 and EWS-Fli inh 0.
For COCC(=O)Nc1ccc2c(c1)OC[C@@H](C)N(Cc1cncnc1)C[C@@H](C)[C@@H](OC)CN(C)C2=O the results were LGR2 antag -1 and EWS-Fli inh -1.
`O=C(NCC[C@H]1CC[C@@H](NS(=O)(=O)c2ccc(Cl)cc2)[C@@H](CO)O1)c1ccc2c(c1)OCO2` gave LGR2 antag -13.
CCOC(=O)CCc1ccc(NC(=O)/C=C/c2ccc([N+](=O)[O-])o2)cc1 was read as LGR2 antag 18, TWEAK-Fn14 inh 77*, TROY NFkB inh -9, EWS-Fli inh 51* and LMP1 NFkB inh -66.
For COc1ccc(NC(=O)N(C)C[C@@H]2OCCCC[C@@H](C)Oc3ccc(NS(=O)(=O)c4ccc(Cl)cc4)cc3C(=O)N([C@@H](C)CO)C[C@H]2C)cc1 the results were LGR2 antag 6 and EWS-Fli inh 3.
For O=C(O)c1ccc(Sc2nnnn2-c2ccccc2)c([N+](=O)[O-])c1 the results were LGR2 antag -8, TWEAK-Fn14 inh 10, TROY NFkB inh -4 and LMP1 NFkB inh -3.
For O=C(Nc1ccc2ccccc2c1)c1ccccc1O the results were LGR2 antag 76*, TWEAK-Fn14 inh 90*, TROY NFkB inh 59*, EWS-Fli inh 26 and LMP1 NFkB inh -24.
Screening Cc1cccc2sc(NNC(=O)c3ccc(S(=O)(=O)N4CC(C)CC(C)C4)cc3)nc12 (configuration not stated) returned LGR2 antag 46, TWEAK-Fn14 inh 64*, TROY NFkB inh 51*, EWS-Fli inh 50 and LMP1 NFkB inh 38.
For CC(C)N(c1ccccc1)c1ccc(NC(=O)[C@@H]2O[C@H](CO)[C@H](O)[C@H](O)[C@H]2O)cc1 the results were LGR2 antag -27, TWEAK-Fn14 inh 18, TROY NFkB inh -4 and EWS-Fli inh -12.
Screening CC(=O)c1cccc(NC(=O)N2CCCC2C(=O)Nc2cccc(C)c2)c1 (configuration not stated) returned TWEAK-Fn14 inh 66*, TROY NFkB inh 12 and LMP1 NFkB inh -3.
For O=c1c(Cc2ccccc2)c(O)c2cccc3c4c(n1c23)CCCC4 the results were LGR2 antag -8, TWEAK-Fn14 inh -2, TROY NFkB inh 54*, EWS-Fli inh 13 and LMP1 NFkB inh 1.
For N#Cc1c(SCc2ccc(Cl)cc2)sc(C(=O)c2ccccc2)c1N the results were TWEAK-Fn14 inh 89*, TROY NFkB inh -1 and LMP1 NFkB inh 1.
Screening CN(C)C(=O)c1c(NC(=O)c2ccco2)sc2c1CCCCC2 returned TWEAK-Fn14 inh 30, TROY NFkB inh 65* and LMP1 NFkB inh 6.
Screening COc1ccc2c(c1)C(=O)N1[C@H]3c4cc(Cl)ccc4OC[C@@H]3[C@H](c3ccccc3)[C@]1(C)C(=O)N2 returned LGR2 antag 14, TWEAK-Fn14 inh -9, TROY NFkB inh -14, EWS-Fli inh 49 and LMP1 NFkB inh 14.
Screening COc1cc(-c2cnc3c(NC=O)cc(-c4cccc(C(F)(F)F)c4)cn23)cc(OC)c1OC returned LGR2 antag 13, TWEAK-Fn14 inh 75*, TROY NFkB inh 39 and EWS-Fli inh 21.
C[C@H](CO)N1C[C@H](C)[C@H](CN(C)C(=O)Nc2ccc(F)cc2)OCCCC[C@H](C)Oc2ccc(NC(=O)Nc3ccccc3)cc2C1=O was read as LGR2 antag 59* and EWS-Fli inh -8.
For Cc1cccc(Cn2nc(-n3cccc3)c3c(C)cc(C)nc32)c1 the results were LGR2 antag 0, TWEAK-Fn14 inh -12, TROY NFkB inh -38, EWS-Fli inh -2 and LMP1 NFkB inh 47*.
Screening C[C@H]1CN([C@@H](C)CO)C(=O)c2cc(C#CCN(C)C)cnc2O[C@H]1CN(C)C(=O)c1cccc(F)c1 returned LGR2 antag -13 and EWS-Fli inh -10.
Screening O=C(OCc1ccc(COC(=O)c2ccc(O)cc2)cc1)c1ccc(O)cc1 returned TWEAK-Fn14 inh 25, TROY NFkB inh 61* and LMP1 NFkB inh -1.
Screening CCc1ccc(/C=C/c2c([N+](=O)[O-])c(=O)n(C)c(=O)n2C)cc1 returned LGR2 antag 40, TWEAK-Fn14 inh 65*, TROY NFkB inh 13, EWS-Fli inh -7 and LMP1 NFkB inh 6.
NC(=O)c1ccsc1NC(=O)COC(=O)Cc1cccc2ccccc12 was read as TWEAK-Fn14 inh 55*, TROY NFkB inh 61* and LMP1 NFkB inh 21.
`CCCC1Oc2ccccc2C(=O)N(CC(=O)c2ccc3c(c2)OCCO3)C1=O` (configuration not stated) gave LGR2 antag -32, TWEAK-Fn14 inh -39, TROY NFkB inh -85, EWS-Fli inh -53 and LMP1 NFkB inh -12.
O=S(=O)(N[C@H]1CC[C@@H](CCn2cc(-c3cccc(F)c3)nn2)O[C@H]1CO)c1ccc(Cl)cc1 was read as LGR2 antag -11 and EWS-Fli inh -8.

Source: PubChem BioAssay
